Source: PubChem BioAssay (NCI)
About 79,000 compounds went through this panel and 15% of them were active in at least one assay; those are over-represented in the sample as a whole. Activity calls are given as the source filed them. Rule as the data show it: active = growth inhibition above about 70%; inactive = the rest.

How the values were obtained:
[1] = NCI Yeast Anticancer Drug Screen. Data for the rad50 strain (AID 155);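 also: 0% = growth of vehicle-only cultures of the same strain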; conditions: S. cerevisiae rad50 strain growth inhibition, hits give high values
Method in brief: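 Relative growth inhibition (compound vs vehicle) was measured in yeast with a defined repair-gene alteration.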

[2] = NCI Yeast Anticancer Drug Screen. Data for the mec2-1 strain (AID 157); conditions: S. cerevisiae mec2-1 strain, hits give high values
Method in brief: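 Mutant yeast (mec2-1) grown with compound; growth inhibition relative to vehicle control reported.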

[3] = NCI Yeast Anticancer Drug Screen. Data for the sgs1 mgt1 strain (AID 161);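 also: 0% = growth of cultures given vehicle only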; conditions: S. cerevisiae sgs1 mgt1 strain, hits give high values
Method in brief: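 Percent growth inhibition was derived by comparing compound-exposed mutant yeast with vehicle-exposed cultures. The strain carries alterations in DNA damage repair.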

[4] = NCI Yeast Anticancer Drug Screen. Data for the cln2 rad14 strain (AID 165);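 also: 0% = growth equal to vehicle treated cultures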; conditions: S. cerevisiae cln2 rad14 strain, hits give high values
Method in brief: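 Readout is yeast growth inhibition versus vehicle-treated controls, using a strain with cln2 and rad14 alterations exposed to compound.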

[5] = NCI Yeast Anticancer Drug Screen. Data for the bub3 strain (AID 167); conditions: S. cerevisiae bub3 mutant strain, hits give high values
Method in brief: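 Screening used yeast with an engineered genetic alteration affecting cell cycle control. Compound-exposed cultures were compared with vehicle cultures, and reduced growth was taken as inhibition.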

[6] = NCI Yeast Anticancer Drug Screen. Data for the mlh1 rad18 strain (AID 175); conditions: S. cerevisiae mlh1 rad18 strain growth inhibition, hits give high values
Method in brief: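 Genetically defined yeast (DNA repair-deficient) exposed to compounds; growth inhibition determined relative to vehicle.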

[7] = at 5.0 µM (retest, dose inferred, filed as 0.5)
[8] = at 50.0 µM (retest, dose inferred, filed as 5.0)

Measured: growth inhibition

CCOP(=O)(OCC)/C(C#N)=C/c1ccc(C(F)(F)F)cc1
inactive: [1]; [7] 20% | [2]; [7] -16% | [3]; [7] 4% | [4]; [7] 12% | [5]; [7] 28% | [6]; [7] 3%
active: [1]; [8] 90% | [1]; at 50.0 µM 89.5% | [2]; [8] 94% | [2]; at 50.0 µM 91.7% | [3]; [8] 93% | [3]; at 50.0 µM 90.9% | [4]; [8] 95% | [4]; at 50.0 µM 89.4% | [5]; [8] 97% | [5]; at 50.0 µM 89.4% | [6]; [8] 90% | [6]; at 50.0 µM 86.8%

O=C(Nc1ccc(Cl)cc1)OCC1C2C=CC(C2)C1CO (stereo not given)
inactive: [1]; [7] 6% | [2]; [7] -1% | [3]; [7] 2% | [4]; [7] 2% | [4]; at 50.0 µM 66.5% | [5]; [7] -3% | [6]; [7] 5%
active: [1]; [8] 95% | [1]; at 50.0 µM 86.8% | [2]; [8] 97% | [2]; at 50.0 µM 75.7% | [3]; [8] 97% | [3]; at 50.0 µM 98.4% | [4]; [8] 89% | [5]; [8] 92% | [5]; at 50.0 µM 92.9% | [6]; [8] 97% | [6]; at 50.0 µM 77.8%

COc1ccc(SSc2ccc(OC)n[n+]2[O-])[n+]([O-])n1
active: [1]; [7] 98% | [1]; [8] 99% | [1]; at 50.0 µM 99.3% | [2]; [7] 98% | [2]; [8] 100% | [2]; at 50.0 µM 99.7% | [3]; [7] 93% | [3]; [8] 99% | [3]; at 50.0 µM 98.8% | [4]; [8] 97% | [4]; at 50.0 µM 98.3% | [5]; [8] 99% | [5]; at 50.0 µM 99.5% | [6]; [7] 72% | [6]; [8] 99% | [6]; at 50.0 µM 99.5%
inactive: [4]; [7] 57% | [5]; [7] 59%

[N-]=[N+]=Nc1c(-c2ccccc2)c(=O)n(-c2ccccc2)c2ccccc12
inactive: [1]; [7] -19% | [2]; [7] -20% | [3]; [7] -10% | [4]; [7] 12% | [5]; [7] -2% | [6]; [7] -13%
active: [1]; [8] 93% | [1]; at 50.0 µM 88% | [2]; [8] 94% | [2]; at 50.0 µM 92.8% | [3]; [8] 95% | [3]; at 50.0 µM 90% | [4]; [8] 95% | [4]; at 50.0 µM 90% | [5]; [8] 94% | [5]; at 50.0 µM 90% | [6]; [8] 96% | [6]; at 50.0 µM 86.4%

Oc1ccc2c(c1)Cc1ccccc1-2
inactive: [1]; [7] 1% | [2]; [7] 0% | [2]; [8] 28% | [3]; [7] 1% | [3]; [8] 28% | [3]; at 50.0 µM 53% | [4]; [7] -8% | [5]; [7] -2% | [6]; [7] -1%
active: [1]; [8] 70% | [1]; at 50.0 µM 93.2% | [2]; at 50.0 µM 87.1% | [4]; [8] 70% | [4]; at 50.0 µM 88.3% | [5]; [8] 82% | [5]; at 50.0 µM 98.2% | [6]; [8] 72% | [6]; at 50.0 µM 93.1%

O=C(Cc1nc2ccccc2s1)Nc1ccc2ccccc2c1
active: [1]; [8] 99% | [1]; at 50.0 µM 98% | [2]; [8] 99% | [2]; at 50.0 µM 98.5% | [3]; [8] 99% | [3]; at 50.0 µM 97.8% | [4]; [8] 99% | [4]; at 50.0 µM 95.3% | [5]; [8] 99% | [5]; at 50.0 µM 97.8% | [6]; [8] 99% | [6]; at 50.0 µM 97.8%
inactive: [1]; [7] -8% | [2]; [7] 18% | [3]; [7] 31% | [4]; [7] -1% | [5]; [7] 12% | [6]; [7] 13%

CC(=O)CCC(Br)(CCC(Br)(CCC(C)=O)[N+](=O)[O-])[N+](=O)[O-] (stereo not given)
inactive: [1]; [7] 0% | [1]; [8] 13% | [2]; [7] 8% | [2]; [8] 14% | [3]; [7] -5% | [3]; [8] 33% | [4]; [7] 15% | [4]; [8] 29% | [5]; [7] 11% | [5]; [8] 28% | [6]; [7] 12% | [6]; [8] 22%
active: [1]; at 50.0 µM 95.2% | [2]; at 50.0 µM 90.5% | [3]; at 50.0 µM 81.8% | [4]; at 50.0 µM 91.5% | [5]; at 50.0 µM 79% | [6]; at 50.0 µM 98.3%

O=C1C(Cl)=C(Nc2ccc(S(=O)(=O)Nc3ccccn3)cc2)C(=O)c2ccccc21
active: [1]; [7] 99% | [1]; [8] 99% | [1]; at 50.0 µM 99.3% | [2]; [7] 99% | [2]; [8] 99% | [2]; at 50.0 µM 99.3% | [3]; [7] 96% | [3]; [8] 99% | [3]; at 50.0 µM 99.2% | [4]; [7] 95% | [4]; [8] 99% | [4]; at 50.0 µM 99.2% | [5]; [7] 99% | [5]; [8] 99% | [5]; at 50.0 µM 98.7% | [6]; [7] 90% | [6]; [8] 99% | [6]; at 50.0 µM 99.2%

COc1cc(C(Sc2ccccc2C(=O)O)Sc2ccccc2C(=O)O)ccc1O
active: [1]; [8] 91% | [1]; at 50.0 µM 95.5% | [2]; [8] 88% | [2]; at 50.0 µM 95.6% | [3]; [8] 94% | [3]; at 50.0 µM 97.4% | [4]; [8] 93% | [4]; at 50.0 µM 81.6% | [5]; [8] 97% | [5]; at 50.0 µM 87.9% | [6]; [8] 95% | [6]; at 50.0 µM 98.5%
inactive: [1]; [7] 9% | [2]; [7] 12% | [3]; [7] 21% | [4]; [7] 8% | [5]; [7] 12% | [6]; [7] 14%

Cc1ccccc1P(=O)(c1ccccc1C)c1ccccc1C
inactive: [1]; [7] 16% | [1]; [8] 31% | [1]; at 50.0 µM 0.55% | [2]; [7] 16% | [2]; [8] 28% | [2]; at 50.0 µM 12.9% | [3]; [7] 10% | [3]; [8] 42% | [3]; at 50.0 µM 13.1% | [4]; [7] 11% | [4]; [8] 51% | [4]; at 50.0 µM 32.6% | [5]; [7] 24% | [5]; [8] 24% | [5]; at 50.0 µM 32.5% | [6]; [7] 15% | [6]; [8] 45% | [6]; at 50.0 µM 4.35%
